In the library only some 3.3% were active in any assay of this set; here they are far more common.
CASP6 VEID inh: human caspase-6 inhibitors, primary screen, biochemical, VEID-R110 fluorescence, single point, set 2. AID 686996, 2013. 350,000 tested, 0.53% active. purified caspase-6, Z-VEID-R110 cleavage fluorescence. P55212. inhibition, % at 12.5 µM;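 active = mean inhibition across replicates at least about 35%, with every replicate also reaching that limit, limit read from the data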;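 also: 0% = median of neutral control wells and 100% = no fluorescence left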
ERAP1 HTS inh: human ERAP1 aminopeptidase inhibitors, primary screen, biochemical, single point, plate reader | Endoplasmic reticulum aminopeptidase 1 (Homo sapiens), Q9NZ08 | recombinant ERAP1, Leu-AMC fluorescence, 60 min | inhibition, % at 10.7 µM | 340,000 tested, 0.15% active;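 active = mean replicate inhibition of at least 30%, or all replicates individually reaching that 30% level; inactive = mean below 30% and not every replicate reaching it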;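 also: 0% = neutral control wells and 100% = L-leucinethiol positive control wells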
Target sequence (Q9NZ08 whole entry, looked up): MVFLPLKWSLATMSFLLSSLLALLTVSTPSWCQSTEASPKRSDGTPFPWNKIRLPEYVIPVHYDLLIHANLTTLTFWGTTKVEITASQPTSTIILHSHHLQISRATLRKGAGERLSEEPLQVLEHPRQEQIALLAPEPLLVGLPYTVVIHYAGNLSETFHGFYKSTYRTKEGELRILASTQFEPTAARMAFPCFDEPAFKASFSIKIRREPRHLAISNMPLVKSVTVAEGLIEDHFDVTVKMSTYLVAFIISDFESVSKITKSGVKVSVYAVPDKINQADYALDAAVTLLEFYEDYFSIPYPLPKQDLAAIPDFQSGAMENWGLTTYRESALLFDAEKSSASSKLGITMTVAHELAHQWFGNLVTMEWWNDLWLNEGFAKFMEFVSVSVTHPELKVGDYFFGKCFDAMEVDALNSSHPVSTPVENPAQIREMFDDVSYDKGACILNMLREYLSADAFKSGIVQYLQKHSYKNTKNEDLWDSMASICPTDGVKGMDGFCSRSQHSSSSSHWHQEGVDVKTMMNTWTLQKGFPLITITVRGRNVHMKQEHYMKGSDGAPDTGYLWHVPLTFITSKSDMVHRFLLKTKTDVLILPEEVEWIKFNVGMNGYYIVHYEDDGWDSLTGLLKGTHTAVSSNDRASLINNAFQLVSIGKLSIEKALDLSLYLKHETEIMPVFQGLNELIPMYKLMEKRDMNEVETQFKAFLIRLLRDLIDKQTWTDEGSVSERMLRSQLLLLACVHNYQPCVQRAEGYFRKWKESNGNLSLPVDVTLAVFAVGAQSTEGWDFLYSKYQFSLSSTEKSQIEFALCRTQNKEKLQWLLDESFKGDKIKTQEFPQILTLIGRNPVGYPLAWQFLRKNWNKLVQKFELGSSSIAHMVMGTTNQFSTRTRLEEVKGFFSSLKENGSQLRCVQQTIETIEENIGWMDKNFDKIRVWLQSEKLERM
GSIS activator: GLuc luminescence reporter in INS-1E cells, primary screen for activators of glucose-dependent secretion of insulin; INS-1E GLuc reporter insulin secretion, 2-3 h; activation, % at 16.6 µM; 370,000 tested, 0.61% active; AID 743287, 2014;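 active = lowest replicate activation of at least 40%, so every replicate reaches that level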;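 also: 0% = median of neutral control wells and 100% = median of IBMX positive control wells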
SIRT5 inh: SIRT5 desuccinylase inhibitors, primary screen, biochemical, fluorescence imaging, single point, set 5; NAD-dependent protein deacylase sirtuin-5, mitochondrial (Homo sapiens), Q9NXA8; Purified SirT5, succinyl-peptide AMC, trypsin-coupled fluorescence; inhibition, % at 15 µM; 330,000 tested, 1.1% active; in the data active = inhibition above about 15%
FGF22 binding: binders of human FGF22 protein, primary screen, FGF22 synaptogenesis inhibitor project, biophysical, thermal shift, single point; Fibroblast growth factor 22 (Homo sapiens), Q9HCT0; recombinant FGF22 thermal shift, SYPRO orange fluorescence; percent of sucrose octasulfate shift, DMSO zero; activity (Tm shift, normalised), % at 9.99 µM; 340,000 tested, 1.5% active;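 active = mean Tm shift, scaled 0 neutral to 100 positive control, at about 1.3% or above, every replicate too, limit read from the data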
* = called active by the depositor; x = not tested or not shown.

SMILES	CASP6 VEID inh	ERAP1 HTS inh	GSIS activator	SIRT5 inh	FGF22 binding
CCCCOC(=O)c1cc(-c2ccc(/C=N/n3cnnc3)o2)ccc1Cl	x	x	58*	x	x
CCS(=O)(=O)Nc1ccc2c(c1)C(=O)N(C)C[C@H](OC)[C@@H](C)CN(CCC(F)(F)F)[C@@H](C)CO2	x	x	-7	3	0
C[C@@H]1CN([C@H](C)CO)C(=O)c2cc(NS(=O)(=O)c3ccc(F)cc3)ccc2O[C@@H](C)CCCCO[C@@H]1CN(C)S(=O)(=O)c1ccc(Cl)cc1	-1	4	2	26*	0
C=CCNC(=O)COC(=O)c1cc(S(=O)(=O)N2CCCCC2)ccc1Cl	-2	-3	-1	-3	43*
CCOc1ccc(NC(=S)NCc2ccco2)cc1	0	-2	5	17*	43
COCC(=O)N(C)C[C@H]1Oc2ncc(C#CCC3CCCC3)cc2C(=O)N([C@@H](C)CO)C[C@H]1C	2	-4	14	6	-1
Cc1c(C)n(CCN(C)C)c2ncnc(NCc3ccccc3)c12	-8	1	9	-4	0
C[C@@H]1CN([C@H](C)CO)S(=O)(=O)c2ccc(C#CC3CCCC3)cc2O[C@H]1CN(C)C(=O)Nc1cc(F)ccc1F	2	1	-34	15*	0
O=C(NCC[C@H]1CC[C@H](NS(=O)(=O)c2ccccc2)[C@@H](CO)O1)c1ccccc1F	0	3	7	-1	0
O=C(NCCO)Nc1ccc(Cl)cc1	-1	x	10	19*	0
Cn1cnc(S(=O)(=O)Nc2ccccc2N2CCOCC2)c1	-2	x	20	15*	0
CO[C@@H]1CN(C)C(=O)c2ccc(NC(C)=O)cc2OC[C@@H](C)N(CC2CCCCC2)C[C@@H]1C	-3	-4	-3	-5	0
Cc1ccc(Cl)cc1NC(=O)Nc1cccs1	2	-2	9	0	43*
CC1=C/C(=C\c2ccc(Br)o2)C(=O)O1	83*	0	14	0	1
O=[N+]([O-])c1cc([N+](=O)[O-])c(Oc2ccc(F)cc2)cc1NN1CCCCC1	6	-3	9	-5	0
O=C(Nc1cccc(Cl)c1)N[C@@H]1CC[C@H](CCNC(=O)C2CCC2)O[C@H]1CO	2	2	-3	0	0
COC(=O)c1cc(=O)n(-c2ccccc2)c(=Nc2ccccc2)s1	2	7	x	7	0
C[C@H](NC(=O)[C@H](Cc1ccccc1)n1c(=O)[nH]c2ccccc2c1=O)C(=O)N1CCC(C(=O)O)CC1	-4	-2	4	15*	0
CO[C@H]1CN(C)C(=O)c2cc(NS(=O)(=O)c3ccc(C)cc3)ccc2OC[C@H](C)N(Cc2nccs2)C[C@H]1C	1	-4	-21	3	x
CC(C)(CO)NCC(O)Cn1cc(C=O)c2ccccc21 (centres undefined)	-2	0	x	1	43*
CCCCN(C(=O)c1cccc(-n2cccc2)c1)c1c(N)n(CCCC)c(=O)[nH]c1=O	43*	2	21	1	0
CCS(=O)(=O)N1CC(=O)N2[C@H](CO)[C@@H](c3ccc(C#Cc4ccc(F)cc4)cc3)[C@@H]2C1	x	x	-8	x	x
CC(C)c1ccc2[nH]c3c(c2c1)[C@@H]1CCN2C(=O)CCC[C@H](C3)[C@H]12	-2	4	-33	35*	0
CC(C)C#Cc1cnc2c(c1)C(=O)N([C@H](C)CO)C[C@@H](C)[C@@H](CN(C)C(=O)Cc1ccccn1)O2	-1	8	-2	-1	0
CCSC1=NCCN1S(=O)(=O)c1ccccc1	-2	1	-5	-5	44*
CC1(C)NC(=O)N(CCOCCOc2ccccc2-c2ccccc2)C1=O	1	-2	-6	26*	0
Cc1ccc(Nc2nc(N)c([N+](=O)[O-])c(N3CCOCC3)n2)cc1	x	x	56*	x	x
CCOC(=O)c1nc2nc(-c3cccs3)cc(C(F)(F)F)n2n1	x	x	63*	x	x
C[C@@H](NC(=O)C[C@H]1CC[C@H]2[C@@H](COC[C@H](O)CN2C(=O)Nc2cccc(Cl)c2)O1)c1ccccc1	2	-12	-22	1	0

Screens: PubChem, Broad Institute
